Assay results published in ChEMBL document CHEMBL1157539, “Thousands of chemical starting points for antimalarial lead identification” (Nature, 2010).

Columns and labels:
Type in all cases: functional
[1] = system: Plasmodium falciparum; test: GSK_TCMDC: Inhibition of Plasmodium falciparum 3D7 in whole red blood cells, using parasite LDH activity as an index of growth. Test compounds present at 2uM
[2] = system: Plasmodium falciparum; test: GSK_TCMDC: Inhibition of Plasmodium falciparum Dd2 in whole red blood cells, using parasite LDH activity as an index of growth. Test compounds present at 2uM
[3] = system: HepG2; test: GSK_TCMDC: Percent inhibition of human HepG2 cell line. Test compounds present at 10uM.

Row | SMILES | Inhibition [1] [%] | Inhibition [2] [%] | Inhibition [3] [%]
1 | Cc1cccc(C)c1CNc1ccnc2cc(C#N)ccc12.Cl | 100 | 99 | 20
2 | NS(=O)(=O)c1ccc(CNC(=O)c2cnc3c(O)cccc3c2Nc2cccc(NC(=O)c3ccc(Cl)c(Cl)c3)c2)cc1.O=C(O)C(F)(F)F | 97 | 35 | 56
3 | Cc1cccc2nc(-c3cccc(-c4cccc(NC(=O)Cc5ccc[n+]([O-])c5)c4)c3)[nH]c12 | 100 | 99 | 0
4 | NC(=O)c1ccccc1OCC(=O)Nc1ccc(-c2cccc(-c3nc4cc(C(F)(F)F)ccc4[nH]3)c2)cc1 | 100 | 11 | 51
5 | CCOc1cc(C=NNc2nc(C)cc(-n3nc(C)cc3C)n2)ccc1O | 93 | 52 | 46
6 | CC(=O)Nc1ccc2[nH]cc(C3CCN(CC4CCC(NC(=O)/C=C/c5ccccc5Cl)CC4)CC3)c2n1 (stereo not given) | 100 | 79 | 16
7 | CS(=O)(=O)CCNCc1ccc(-c2ccc3c(Nc4ccc(Cl)cc4F)ccnc3c2)o1 | 99 | 98 | 6
8 | Cc1cccc2nc(-c3ccc(-c4cccc(CNCc5cnn(-c6ccccc6)n5)c4)s3)[nH]c12.O=C(O)C(F)(F)F | 98 | 58 | 40
9 | Cc1cccc2sc(N(CCCn3ccnc3)C(=O)C=Cc3cccs3)nc12.Cl | 91 | 9 | 0
10 | CC(C)(CNCc1ccc(Cl)cc1)c1nc(-c2ccc(Cl)c(O)c2)c(-c2ccncc2)[nH]1.Cl | 100 | 98 | 86
11 | COc1cccc(CC(=O)NC2CCN(c3ccnc4cc(Cl)ccc34)C2)c1.O=C(O)C(F)(F)F (stereo not given) | 100 | 85 | 9
12 | Cc1cc(OCCCN2CCC(NS(=O)(=O)c3ccc(Cl)c(Cl)c3)C2)c2ccccc2n1 (stereo not given) | 87 | 37 | 28
13 | Cc1cc(NC(=O)c2ccsc2)ccc1OC1CCN(Cc2ccc(F)cc2)CC1.O=C(O)C(F)(F)F | 83 | 47 | 9
14 | COc1ccc(CN2CCN(C(=O)c3cccs3)CC2)c(O)c1 | 97 | 2 | 7
15 | CCCn1c(Sc2ccc(C#N)c([N+](=O)[O-])c2)nnc1-c1cc(OC)cc(OC)c1 | 98 | 79 | 24
16 | CCCCN1Cc2c(n(CC(=O)Nc3ccccc3)c3cc(-c4ccccc4)nn3c2=O)C1=O | 92 | 60 | 1
17 | O=C(O)c1cccnc1Sc1ccc(Cl)cc1 | 100 | 4 | 5
18 | COc1ccc(CNCc2ccccc2)cc1-c1ccc(OC)c(S(=O)(=O)NCCN2CCCC2)c1.O=C(O)C(F)(F)F | 100 | 55 | 14
19 | COc1cc2nc(N3CCC(CNC(=O)/C=C/c4ccccc4F)CC3)nc(N)c2cc1OC.Cl | 100 | 88 | 0
20 | CS(=O)(=O)Nc1cccc(-c2cnc3[nH]cc(-c4ccc(C(=O)O)cc4)c3c2)c1 | 98 | 82 | 0

Row | SMILES | Inhibition [1] [%] | Inhibition [2] [%] | Inhibition [3] [%]
21 | CC(C)(C)C1CCc2onc(C(=O)Nc3cc(Cl)ccc3O)c2C1 (stereo not given) | 98 | 82 | 5
22 | CCCc1cn2c3c(cc(C(=O)N[C@@H](Cc4ccccc4)[C@H](O)CNC4CCOCC4)cc13)N(C)S(=O)(=O)CC2.O=CO | 99 | 98 | 1
23 | CN(C)CCCNc1ncnc2c1[nH]c1ccc(Br)cc12 | 100 | 19 | 3
24 | CCCCc1ccc(-c2ccc(-c3c(C)[nH]c(C)c(Br)c3=O)cn2)cc1.Cl | 98 | 96 | 0
25 | FC(F)(F)c1ccc2[nH]c(-c3ccc(-c4ccc(CNCCN5CCNCC5)cc4)cc3)nc2c1.O=C(O)C(F)(F)F | 92 | 74 | 13
26 | CCOC(=O)c1cccc(NC(=O)Nc2cccc(-c3ncc(OCCCN)c4c3nc(-c3nonc3N)n4CC)c2)c1.O=C(O)C(F)(F)F | 100 | 98 | 16
27 | CCOC(=O)C(NC(=O)c1ccc([N+](=O)[O-])o1)C(C)C (stereo not given) | 87 | 8 | 0
28 | O=C(Nc1cccc(F)c1)N[C@H]1CCN(CCCCCNC(=O)C2CC2c2ccc(Cl)c(Cl)c2)C1 (stereo not given in full) | 90 | 1 | 41
29 | C[C@H]1CN(Cc2cccc(-c3cc(CNC(=O)c4cccc(CC5CCN(C)CC5)c4)ccc3F)c2)CCN1C | 100 | 99 | 42
30 | COc1ccc2nccc([C@@H](O)CN3CCC(NCCOc4ccc(F)cc4F)CC3)c2c1.O=C(O)C(=O)O | 100 | 68 | 13
31 | O=C(/C=C/c1ccc(Cl)c(Cl)c1)NCCC(CN1CCC(c2c[nH]c3ccccc23)CC1)c1ccccc1 (stereo not given) | 100 | 42 | 84
32 | CCOC(=O)c1ccc(OCc2ccc(-c3ccccc3)cc2)cc1 | 96 | 0 | 18
33 | CC(=O)Nc1cc(C(=O)Nc2cccc(-c3cccc(-c4nc5cccc(C)c5[nH]4)c3)c2)ccc1C | 100 | 62 | 25
34 | CCNc1cc(C(=O)N[C@@H](Cc2ccccc2)[C@H](O)CNCCCc2ccc(OC)cc2)cc(N2CCCC2=O)c1.O=C(O)C(F)(F)F | 99 | 96 | 4
35 | O=C1NC(=O)C(c2ccc(Cl)cc2)=C1Nc1cccc(S(=O)(=O)C(F)(F)F)c1 | 99 | 51 | 1
36 | CCCCCN1CCC(NC(=O)c2ccc(C(=O)Nc3ccc(C(C)C)cc3)cc2)CC1.O=C(O)C(F)(F)F | 98 | 9 | 41
37 | Cc1ccc(/C=C/C(=O)NC2CCC(N3CCC(c4ccccc4C)CC3)CC2)cc1C (stereo not given) | 100 | 43 | 12
38 | COc1cc2nccc(Nc3cccc(Oc4ccccc4)c3)c2cc1OC.Cl | 100 | 95 | 25
39 | Cn1cncc1C(=O)Nc1ccc(-c2cccc(-c3nc4cc(C(F)(F)F)ccc4[nH]3)c2)cc1 | 100 | 3 | 34
40 | CC(C)(C)c1ccc(CN2CCC(CNC(=O)c3cc(-c4ccccc4F)cs3)C2)cc1.O=C(O)C(F)(F)F (stereo not given) | 100 | 98 | 46

Row | SMILES | Inhibition [1] [%] | Inhibition [2] [%] | Inhibition [3] [%]
41 | CC(C)NCc1cccc(-c2cccc(NC(=O)c3ccc(C#N)cc3)c2)c1.O=C(O)C(F)(F)F | 97 | 20 | 18
42 | O=S(=O)(c1c(Cl)cc(Cl)cc1Cl)N1CCCCC(c2ccc(C(F)(F)F)cc2)=N1 | 98 | 99 | 6
43 | Cc1nc2nc(N)nc(N)c2c(C)c1Cc1ccc(C(N)=O)cc1.Cl | 97 | 0 | 55
44 | COc1ccccc1C1CCN(C2CCC(NC(=O)/C=C/c3ccc(OC(F)(F)F)cc3)CC2)CC1 (stereo not given) | 82 | 11 | 65
45 | O=S(=O)(c1cccc(Cl)c1F)N(CCC(O)(C(F)(F)F)C(F)(F)F)Cc1cccc(O)c1 | 100 | 86 | 0
46 | O=C(c1cccc(-c2cccc(-c3nc4cc(C(F)(F)F)ccc4[nH]3)c2)c1)N1CCCCC1CN1CCC(O)C1 (stereo not given) | 91 | 100 | 51
47 | CC(C)Cc1ccc(N2CCN(CCCCNC(=O)c3ccc(NC(=O)c4ccc(Cl)c(Cl)c4)cc3)CC2)cc1 | 94 | 25 | 21
48 | Cc1cccc2nc(C3CCN(CC4CCN(C(=O)/C=C/c5ccc(Cl)c(Cl)c5)CC4)CC3)[nH]c12 | 100 | 79 | 46
49 | CSc1ccc(CN2CCC(NC(=O)c3ccc(-c4cccc(Cl)c4)s3)CC2)cc1.O=C(O)C(F)(F)F | 86 | 19 | 75
50 | O=C(NCCN1CCCC1)c1cccc(-c2ccc(-c3nc4ccccc4[nH]3)cc2)c1 | 100 | 36 | 20
51 | Nc1cccc(CNCc2ccc(-c3cccc(-c4nc5cc(C(F)(F)F)ccc5[nH]4)c3)cc2)c1.O=C(O)C(F)(F)F | 100 | 100 | 60
52 | CCCCCCc1cc(OC)c(OC)cc1C(C)Nc1ccnc2cc(Cl)ccc12 (stereo not given) | 95 | 79 | 6
53 | COc1ccccc1C1CCN(C2CCC(NC(=O)/C=C/c3cccc(Cl)c3F)CC2)CC1 (stereo not given) | 96 | 19 | 50
54 | COCCN(C)c1ccc(C(=O)Nc2ccccc2)cc1NS(=O)(=O)Cc1ccccc1.O=C(O)C(F)(F)F | 92 | 47 | 2
55 | O=C(/C=C/c1ccc(Cl)c(Cl)c1)N1CCC(CCCN2CCC(c3c[nH]c4ccc(O)cc34)CC2)CC1 | 100 | 99 | 60
56 | O=C(NCCCCN1CCN(c2cccc3c2OCCO3)CC1)c1ccc(NC(=O)c2cc(Cl)cc(Cl)c2)cc1 | 100 | 89 | 21
57 | Cn1cc(C(=O)Nc2cccc(-c3cccc(-c4nc5cc(F)ccc5[nH]4)c3)c2)n(C)c1=O | 98 | 50 | 15
58 | COc1ccc(NC(=O)/C=C/c2ccc(Cl)c(Cl)c2)cc1N1CCN(C)CC1 | 90 | 20 | 23
59 | CS(=O)(=O)Cc1ccc(Nc2nccc(NC3CCN(c4nccc(C(F)(F)F)n4)CC3)n2)cc1 | 88 | 23 | 34
60 | O=C(CN1CCCC1)Nc1cccc(C(=O)Nc2cccc(C(F)(F)F)c2)c1 | 95 | 83 | 9
